Reference: PubChem BioAssay (NCI)
The panel holds about 79,000 compounds, 15% with a hit somewhere; the sample as a whole holds those more often. A number with no mark means an inactive call. Active and inactive are the calls of the source. No stated cut-off is given here; in the data, active means growth inhibition above about 70%; inactive means the rest.

assay: NCI Yeast Anticancer Drug Screen. Data for the rad14 strain (AID 159);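 further: 0% = growth of vehicle-treated control cultures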; conditions: S. cerevisiae rad14 strain growth inhibition; at 11.0 µM; hits give high values
Outline: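 Growth inhibition vs vehicle controls; genetically altered yeast strain (DNA damage repair defect) treated with test compounds.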

| SMILES | growth inhibition |
| --- | --- |
| S=C(S)NN1CCOCC1 | 34% |
| COc1cc2c3c(cccc3c1)C(=O)N(CCN(C)C)C2=O | -24% |
| COC(=O)C1=C(C)NC(C)=C(C(=O)OCCCN2CCC(c3ccccc3)(c3ccccc3)CC2)C1c1cccc([N+](=O)[O-])c1 (stereo not given) | 99% (active) |
| c1ccc2c(c1)Oc1cccc3cccc-2c13 | 21% |
| CN(C)CCOc1ccc2c(c1)C/C(=C/c1ncc([N+](=O)[O-])n1C)C2=O | 81% (active) |
| Cc1ccc(CCC2=CCCc3c2ccc2ccccc32)cc1 | 0% |
| CNC(=O)OCc1c(COC(=O)NC)c(-c2ccc(Cl)c(Cl)c2)n2c1CCC2 | -31% |
| Clc1ccccc1C1OC1c1ccccc1Cl (stereo not given) | -50% |
| O=[N+]([O-])c1cc(CCl)ccc1CCl | 38% |
| O=C1C=CC(=O)c2c(O)c(Nc3ccc(OC(F)(F)F)cc3)c(Cl)c(O)c21 | 6% |
| S=c1[nH]nc(Nc2ccc(Cl)cc2)s1 | 0% |
| Cn1ccnc1Oc1ccc(Cl)cc1 | 26% |
| BrCc1cccc2ccc3cccc(CBr)c3c12 | -2% |
| O=C1c2ccccc2-c2nc3ccccc3nc21 | -31% |
| CCCCCCCCCCCCCCCCCCNC | -16% |
| Oc1ccc(NCn2c(=S)sc3ccccc32)cc1 | -6% |
| O=C1C2CC[C@@H]3C(=O)C(Cl)(Cl)[C@@H]3CCC2C1(Cl)Cl (stereo not given in full) | 6% |
| CC[n+]1ccc2c(C)c3[nH]c4ccc(O)cc4c3c(C)c2c1 | -23% |
| Cc1ccc(-n2cc(-c3ccc(Cl)cc3)c(C#N)c2N)cc1 | -1% |
| CC(=O)[O][Bi]([c]1ccccc1)[c]1ccccc1 | 64% |

| SMILES | growth inhibition |
| --- | --- |
| CC1=C(SCCO)C(=O)c2ccccc2C1=O | 8% |
| C/C(=N\O)C1CC2C=C(C#N)C1N(Cc1ccccc1)C2 (stereo not given) | 2% |
| CC(Br)C(=O)c1ccc2cc(Br)c3ccccc3c2c1 (stereo not given) | 0% |
| Nc1nc(-c2cccnc2)cc(-c2cc(-c3cccnc3)nc(N)n2)n1 | -1% |
| CC(C)=CC(=O)O[C@@H]1CC(C)(C)CC2C3=CCC4[C@]56CC[C@](O)(OC5)C(C)(C)C6CC[C@@]4(C)C3(C)CC[C@]21C(=O)O (stereo not given in full) | 44% |
| CCC(C)COC(=O)c1ccc(N=Cc2ccc(C=Nc3ccc(C(=O)OCC(C)CC)cc3)cc2)cc1 (stereo not given) | 4% |
| Oc1cccc2c(Cl)ccnc12 | 99% (active) |
| O=C(O)c1cccc(-c2c3ccc(=O)cc-3oc3cc(O)ccc23)c1 | 2% |
| CN(CCc1ccccn1)c1ccc2c(c1)Cc1ccccc1-2 | 38% |
| Cc1cc(S(=O)(=O)/N=C(/NN)NNc2cccc(C(F)(F)F)n2)c(S)cc1Cl | 1% |
| O=C1C2C(C(=O)N1c1ccc(OCc3ccccc3)cc1)C1c3ccccc3C2C2CCCCN21 (stereo not given) | 4% |
| Nc1ccccc1CC(O)C(=O)O (stereo not given) | 24% |
| O=C(O)C1CCCCC1c1c2ccc(=O)c(O)c-2oc2c(O)c(O)ccc12 (stereo not given) | -9% |
| Cc1ccc2ccc(O)cc2c1 | -23% |
| O=C1C(=O)c2ccccc2C=C1[N+](=O)[O-] | 15% |
| COC(=O)c1ccc(NCC2=CC(=O)C=CC2=O)cc1O | 98% (active) |
| C(CCSC1=NCCN1)CSC1=NCCN1 (tested in a mixture with another compound) | 99% (active) |
| N#Cc1c(N)[nH]c2ccc(Sc3ccccc3)cc12 | 7% |
| CCNc1nnc(CSc2nc(-c3ccccc3)c(-c3ccccc3)[nH]2)s1 | -51% |
| CC[C@@]1(O)C(=O)OCc2c1cc1n(c2=O)Cc2cc3c(N)cccc3nc2-1 | -25% |
